Shown are actives, neighbours in structure and some others; about 1.9% of the full set was active somewhere.
BAP1 inh: inhibitors of BAP1 deubiquitinase, primary screen, biochemical, Ub-AMC fluorescence, kinetic. activity remaining (% of control), % at 20 µM. recombinant BAP1, Ub-AMC hydrolysis fluorescence kinetic; active compounds read low. 72,000 compounds, 0.48% hits;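 active means activity remaining at or below 50% of control, provided the compound also passes the data quality filters; inactive means the rest, including low values that fail the filters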;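 further: 100% = DMSO wells rate and 0% = substrate alone blank rate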
SK-BR-3 tox 24h: SK-BR-3 proliferation inhibitors, primary screen, cell-based, human, 24 h | SK-BR-3 viability, CellTiter-Glo ATP luminescence; active compounds read low | viability, % at 10 µM | 41,000 compounds, 0.47% hits;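 active means viability at or below the median of all test compounds minus 3 SD, in both replicates if run twice, cut at about 45% in these data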;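 further: 100% = median untreated cell wells and 0% = median positive control drug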
TNAP act DEA: human TNAP enzyme activators, primary screen, biochemical, luminescent, intermediate phosphate acceptor level; AID 813, 2007; 64,000 tested, under 10 active; purified TNAP, CDP-star luminescence, 100 mM DEA, 30 min; active compounds read high; scale: 0 levamisole-inhibited, 1 vehicle-only enzyme; activation factor at 20 µM; Alkaline phosphatase, tissue-nonspecific isozyme (Homo sapiens), P05186;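 active means activation factor of at least 2 at 20 µM, relative to controls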
HER2 expr 66K: inhibitors of Her2 protein expression, primary screen, SKBR-3 cells, AlphaScreen, 66K library; Receptor tyrosine-protein kinase erbB-2 (Homo sapiens), P04626; SKBR-3 HER2 protein level, 18-24 h; active compounds read low; HER2 level % of control, % at 10 µM; 65,000 compounds, 0.69% hits;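 active means HER2 level under 5% of the carrier-only control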;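 further: 100% = DMSO carrier and 0% = 500 nM PU-H71 HSP90 inhibitor; lower value means stronger loss of Her2 protein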
Target sequence (P04626 whole entry, looked up): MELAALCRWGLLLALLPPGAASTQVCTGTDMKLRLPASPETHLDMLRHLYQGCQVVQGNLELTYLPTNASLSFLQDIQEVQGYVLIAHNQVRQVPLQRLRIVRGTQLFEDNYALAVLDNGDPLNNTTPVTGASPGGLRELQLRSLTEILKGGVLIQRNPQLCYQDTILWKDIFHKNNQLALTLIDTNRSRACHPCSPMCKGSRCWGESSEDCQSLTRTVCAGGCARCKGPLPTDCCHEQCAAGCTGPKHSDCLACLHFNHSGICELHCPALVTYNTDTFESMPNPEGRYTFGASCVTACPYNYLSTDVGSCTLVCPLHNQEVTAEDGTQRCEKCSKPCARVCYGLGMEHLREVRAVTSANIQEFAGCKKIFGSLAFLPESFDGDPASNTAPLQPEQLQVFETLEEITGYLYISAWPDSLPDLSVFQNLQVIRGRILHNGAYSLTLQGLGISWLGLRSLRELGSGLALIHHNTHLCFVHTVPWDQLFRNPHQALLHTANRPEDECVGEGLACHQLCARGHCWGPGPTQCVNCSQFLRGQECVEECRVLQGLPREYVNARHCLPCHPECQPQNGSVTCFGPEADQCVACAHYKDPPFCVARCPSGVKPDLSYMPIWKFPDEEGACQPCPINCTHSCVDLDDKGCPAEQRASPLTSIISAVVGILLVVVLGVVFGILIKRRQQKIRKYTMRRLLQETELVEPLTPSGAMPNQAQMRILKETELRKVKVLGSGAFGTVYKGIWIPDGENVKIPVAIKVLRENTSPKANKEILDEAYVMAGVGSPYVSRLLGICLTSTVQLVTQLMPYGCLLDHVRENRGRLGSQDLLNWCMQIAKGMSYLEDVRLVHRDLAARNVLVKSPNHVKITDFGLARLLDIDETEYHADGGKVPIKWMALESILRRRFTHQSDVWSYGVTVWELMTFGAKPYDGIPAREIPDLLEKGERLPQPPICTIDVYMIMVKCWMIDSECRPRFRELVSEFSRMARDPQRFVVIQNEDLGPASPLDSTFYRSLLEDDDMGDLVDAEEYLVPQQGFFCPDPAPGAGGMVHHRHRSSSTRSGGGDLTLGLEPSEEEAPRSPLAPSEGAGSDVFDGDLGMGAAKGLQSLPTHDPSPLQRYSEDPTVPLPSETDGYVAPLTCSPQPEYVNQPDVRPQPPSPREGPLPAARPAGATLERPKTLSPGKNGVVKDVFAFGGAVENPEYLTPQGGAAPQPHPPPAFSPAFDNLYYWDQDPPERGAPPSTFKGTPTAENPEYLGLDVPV
Hsp90 block: tumor Hsp90 inhibitors, primary screen, cell lysate, fluorescence polarization, NCI-N417 lysate | Heat shock protein HSP 90-alpha (Homo sapiens), P07900 | 64,000 compounds, 0.35% hits | inhibition, % at 30 µM | AID 429, 2006 | Cy3B-geldanamycin FP displacement;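 active means inhibition above 50%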;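 further: 0% = tracer plus lysate wells and 100% = tracer alone without lysate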
S1P1 ag pot: S1P1 agonists and agonism potentiators, primary screen, cell-based, primary and confirmation screens, CRE-bla reporter; activation, % at 9.5 µM; Sphingosine 1-phosphate receptor 1 (Homo sapiens), P21453; 56,000 compounds, 0.57% hits; S1P1 CRE-bla cells, forskolin, beta-lactamase FRET, potentiator mode; S1P1 agonist co-added at EC20, 2 nM; 100% = saturating reference agonist, 0% = basal;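 active means activation above a cutoff set at the mean activation of all tested compounds plus 3 SD, cut at about 54% in these data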;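 further: forskolin at 4 µM as EC80 and the EC20 agonist is SEW2871; 100% = SEW2871 at its EC100 plus forskolin at EC80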
An asterisk follows results filed as active; nt = no result shown.

SMILES	BAP1 inh	SK-BR-3 tox 24h	TNAP act DEA	HER2 expr 66K	Hsp90 block	S1P1 ag pot
COc1ccc2c(=O)c3c(=O)n(Cc4ccco4)c(-c4cc(OC)c(OC)c(OC)c4)nc3oc2c1	91	27*	0.9	15	-1	-34
Cc1cc(NC(=O)CNC(=O)C2CCCCC2)no1	95	nt	1	-20*	4	8
c1ccc(C(Cc2nc(-c3cccnc3)no2)c2ccccc2)cc1	97	97	1	80	0	85*
CCOC(=O)NC(=O)CSc1nnnn1-c1ccccc1	90	88	1	95	-7	nt
COc1ccc2oc(=O)c(-c3nnc(NCc4ccco4)s3)cc2c1	nt	nt	0.9	-11*	1	22
COCCNC(=O)C(c1cccc(OC)c1)N(Cc1cccs1)C(=O)Cn1nnc2ccccc21 (stereo unspecified)	100	126	0.9	146	1	10
CC1CCc2nc(NC(=O)c3ccc(S(=O)(=O)N4CCOCC4)cc3)sc2C1 (stereo unspecified)	91	nt	nt	nt	nt	nt
Cc1cc(/C=N/n2cnnc2)c(C)n1-c1ccc(OCc2ccccc2F)cc1	78	87	1	71	9	142*
O=C(CCN1CCC(c2ccccc2)C1)c1cccs1 (stereo unspecified)	82	147	0.9	-45*	-1	2
N#C/C(=C\c1ccc(O)c(O)c1)C(=O)c1ccc(O)c(O)c1	90	nt	nt	nt	87*	nt
Cc1nnc(SCC(=O)N2CCC(c3noc4ccc(F)cc34)CC2)s1	104	107	0.9	131	-12	69*
CCOc1nc(C#N)nc(N2CCCCC2)n1	89	39*	1	59	1	-25
Cc1nnc(SCC(=O)Nc2cccc(C(F)(F)F)c2)n1Cc1ccco1	105	89	0.9	90	-3	5
O=c1cc(O)cc(/C=C/c2ccc(O)c(O)c2)o1	83	nt	nt	nt	83*	nt
COc1cccc(-c2cc(C(=O)Nc3ccccc3SC)no2)c1	85	64	1	60	-2	89*
Cc1csc(NC(=O)C2CCC(C)(C(=O)O)C2(C)C)n1 (stereo unspecified)	111	nt	0.9	97	-2	5
Cc1ccc(-c2nnn(CC(=O)N(CC(=O)NC3CCCC3)c3cnc4ccccc4c3)n2)o1	107	94	1	133	-3	-17
CC(C)(C)NC(=O)C(c1ccncc1)N(Cc1cccs1)C(=O)Cn1nnc(-c2cccs2)n1 (stereo unspecified)	94	86	0.9	100	-7	10
CCOC(=O)c1c(NC(=O)CSc2nc3c(c(=O)n(C)c(=O)n3C)n2CC)sc(C)c1C	99	44*	0.9	16	-3	-54
O=C(Cn1cc2c(n1)CCCCC2)N1CCc2ccccc21	103	nt	0.8	90	-1	-22
CCCN1CCCc2cc(CN)ccc21	85	69	0.9	48	80*	-13
CCOC(=O)CNC(=O)CSc1ncnc2c1cnn2Cc1ccccc1	96	131	0.9	-18*	1	6
CCn1c(C)cc(=S)c2ccccc21	102	85	0.8	-19*	-59	-1
CCC(NS(=O)(=O)c1ccc(C)cc1)C(=O)O (stereo unspecified)	118	nt	1	96	-2	nt
COc1ccc(N(C(=O)CNC(=O)c2ccco2)C(C(=O)NC2CCCCC2)c2ccco2)cc1 (stereo unspecified)	99	98	0.8	71	-2	-8
SMILES	BAP1 inh	SK-BR-3 tox 24h	TNAP act DEA	HER2 expr 66K	Hsp90 block	S1P1 ag pot
CN(C)C=Nc1nonc1-c1ncn[nH]1	100	114	0.9	116	-1	-9
Cc1cc2nc(NC3=NCN(Cc4ccc5c(c4)OCO5)CN3)nc(C)c2cc1C	85	70	0.9	-5.8*	-7	-14
COc1ccc(C2=NO[C@@H]3C(=O)N(c4c(C)cccc4C)C(=O)[C@H]23)cc1OC	104	93	1	119	74*	3
O=C(CSc1oc(-c2ccccc2)nc1S(=O)(=O)c1ccc(F)cc1)NCC1CCCO1 (stereo unspecified)	nt	96	1	-21*	nt	nt
CN(Cc1ccccc1)C(=O)Nc1ccccc1	118	nt	0.9	88	-3	-25
COc1ccc(C2(C(=O)Nc3c(C)n(C)n(-c4ccccc4)c3=O)CCCC2)cc1OC	79	82	0.9	79	4	nt
N#Cc1c(-c2ccccc2)cc(-c2ccco2)c(C#N)c1N	nt	102	0.9	55	nt	nt
O=c1c(O)c(-c2ccc(O)c(O)c2)oc2cc(O)cc(O)c12	70	nt	nt	nt	103*	nt
COc1ccc(N2C(=O)CCC(C(=O)N3CCC(C(N)=O)CC3)C2c2ccc(F)cc2)cc1 (stereo unspecified)	nt	97	0.9	141	nt	nt
Cc1cc2nc(NC3=NCN(CCN4CCOCC4)CN3)nc(C)c2cc1C	99	90	0.9	105	1	5
Cc1nc(-c2c(-c3ccc(O)cc3O)noc2C(F)(F)F)cs1	134	75	0.9	55	74*	8
O=c1oc2cc(O)ccc2c2oc3cc(O)ccc3c12	nt	94	0.9	102	4	-22
CC(C)Cc1nc2oc3c(N4CCN(CCO)CC4)ncnc3c2c2c1CCCC2	110	81	0.8	-3.6*	1	14
CCCCCOC(=O)CSc1nc2c(c(=O)[nH]c(=O)n2C)n1Cc1ccc(Cl)cc1	82	nt	0.9	80	1	8
CCCCn1nnnc1SCC(=O)N1CCN(C(=O)c2ccco2)CC1	99	nt	0.9	100	-3	9
CC(=O)Oc1cc2oc(=O)cc(C)c2cc1OC(C)=O	nt	nt	0.6	88	58*	-14
O=C(O)C1CCCCC1C(=O)Nc1ccccc1F (stereo unspecified)	101	87	0.9	134	1	nt
C=CCc1cc(C(=O)N2CCCCC2)ccc1O	58	95	0.9	158	4	nt
COc1cc2nc(NCCN3CCOCC3)n3nc(-c4ccccc4)nc3c2cc1OC	161	nt	1	35	-3	-7
CCOC(=O)c1sc2nc(NC(=O)C3CCCCC3)sc2c1C	53	nt	0.8	95	-3	74*
